Among the data in publication doi:10.1101/2024.03.05.583629 are binding signal values, retold here.

Test [1] has as its target pT7_6His-AlfaTag-HOXD13 (human, UniProt P35453 263-343). Nature of the test: PADIT-seq. Conditions: dsDNA, one strand shown.
Test [2] deals with pT7_6His-AlfaTag-ZIF268 (human, UniProt P18146 335-423). The experiment in a line: PADIT-seq. Conditions: dsDNA, one strand shown.

Sequence of pT7_6His-AlfaTag-HOXD13 (P35453 263-343): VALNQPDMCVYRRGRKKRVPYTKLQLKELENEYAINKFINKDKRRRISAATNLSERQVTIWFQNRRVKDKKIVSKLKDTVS

Regarding “CTCGAGGATATCAAGATCTGGCCTCGGCGTTTTATTGGGAACCTCTAGCTAGCCGACTCACTATAGGGATAATCGCCCTGAGCAAAGACC”, the binding signal in test [1] turned out to be 3.37 ± 0.0853 log2FC; in test [2], 0.0618 ± 0.0949 log2FC.

Turning to “CTCGAGGATATCAAGATCTGGCCTCGGCACACCACGCGGAACCTCTAGCTAGCCGACTCACTATAGGGATAATCGCCCTGAGCAAAGACC”, the binding signal in test [1] is -0.837 ± 0.131 log2FC; in test [2], 0.0231 ± 0.103 log2FC.

On to “CTCGAGGATATCAAGATCTGGCCTCGGCTTATGGGCGGGAACCTCTAGCTAGCCGACTCACTATAGGGATAATCGCCCTGAGCAAAGACC”, for which the binding signal was 1.03 ± 0.0902 log2FC in test [1] and 0.0657 ± 0.0898 log2FC in test [2].

Take “CTCGAGGATATCAAGATCTGGCCTCGGCGCATGGGCGGGAACCTCTAGCTAGCCGACTCACTATAGGGATAATCGCCCTGAGCAAAGACC”: the binding signal in test [1] is -0.757 ± 0.112 log2FC; in test [2], 0.51 ± 0.0916 log2FC.

In the case of “CTCGAGGATATCAAGATCTGGCCTCGGCCGCGACCGCGGAACCTCTAGCTAGCCGACTCACTATAGGGATAATCGCCCTGAGCAAAGACC”, the binding signal was -0.85 ± 0.123 log2FC in test [1] and 0.0618 ± 0.097 log2FC in test [2].

“CTCGAGGATATCAAGATCTGGCCTCGGCCGCCGACGCGGAACCTCTAGCTAGCCGACTCACTATAGGGATAATCGCCCTGAGCAAAGACC”: the binding signal in test [1] is -0.893 ± 0.142 log2FC; in test [2], 0.21 ± 0.115 log2FC.

For the sequence “CTCGAGGATATCAAGATCTGGCCTCGGCCGCCCACTGGGAACCTCTAGCTAGCCGACTCACTATAGGGATAATCGCCCTGAGCAAAGACC”, the binding signal in test [1] was -0.571 ± 0.123 log2FC; in test [2] it was 0.278 ± 0.104 log2FC.

With “CTCGAGGATATCAAGATCTGGCCTCGGCACGTGGGCGGGAACCTCTAGCTAGCCGACTCACTATAGGGATAATCGCCCTGAGCAAAGACC”, the results for the binding signal in test [1] and in test [2] were -0.888 ± 0.116 log2FC and 3.56 ± 0.0868 log2FC, respectively.

Take “CTCGAGGATATCAAGATCTGGCCTCGGCATTTTACTTGGAACCTCTAGCTAGCCGACTCACTATAGGGATAATCGCCCTGAGCAAAGACC”: the binding signal was determined as 1.23 ± 0.0944 log2FC in test [1] and 0.0654 ± 0.0956 log2FC in test [2].

For the sequence “CTCGAGGATATCAAGATCTGGCCTCGGCAGATTAAAAGGAACCTCTAGCTAGCCGACTCACTATAGGGATAATCGCCCTGAGCAAAGACC”, the binding signal in test [1] is 1.14 ± 0.0686 log2FC; in test [2] it was 0.0127 ± 0.0692 log2FC.

For the sequence “CTCGAGGATATCAAGATCTGGCCTCGGCTCACTAAAAGGAACCTCTAGCTAGCCGACTCACTATAGGGATAATCGCCCTGAGCAAAGACC”, the binding signal in test [1] turned out to be 0.718 ± 0.11 log2FC; in test [2], 0.00307 ± 0.107 log2FC.

Take “CTCGAGGATATCAAGATCTGGCCTCGGCGGGATAAAAGGAACCTCTAGCTAGCCGACTCACTATAGGGATAATCGCCCTGAGCAAAGACC”: the binding signal in test [1] amounted to 0.241 ± 0.0798 log2FC; in test [2], 0.0461 ± 0.0742 log2FC.

Turning to “CTCGAGGATATCAAGATCTGGCCTCGGCGTTTTACCAGGAACCTCTAGCTAGCCGACTCACTATAGGGATAATCGCCCTGAGCAAAGACC”, the values for the binding signal in test [1] and in test [2] were 0.423 ± 0.103 log2FC and 0.0291 ± 0.0981 log2FC, respectively.

As for “CTCGAGGATATCAAGATCTGGCCTCGGCCATCCACGCGGAACCTCTAGCTAGCCGACTCACTATAGGGATAATCGCCCTGAGCAAAGACC”, the binding signal was -1.04 ± 0.111 log2FC in test [1] and 0.00839 ± 0.0869 log2FC in test [2].

On to “CTCGAGGATATCAAGATCTGGCCTCGGCTTTTTAGTTGGAACCTCTAGCTAGCCGACTCACTATAGGGATAATCGCCCTGAGCAAAGACC”, for which the binding signal is 0.658 ± 0.103 log2FC in test [1] and 0.189 ± 0.0984 log2FC in test [2].

“CTCGAGGATATCAAGATCTGGCCTCGGCTACATAAAAGGAACCTCTAGCTAGCCGACTCACTATAGGGATAATCGCCCTGAGCAAAGACC”: the binding signal came out at 2.05 ± 0.0966 log2FC in test [1] and 0.0761 ± 0.103 log2FC in test [2].

As to “CTCGAGGATATCAAGATCTGGCCTCGGCACGCTAAAAGGAACCTCTAGCTAGCCGACTCACTATAGGGATAATCGCCCTGAGCAAAGACC”, the binding signal in test [1] is -0.127 ± 0.102 log2FC; in test [2], 0.0119 ± 0.0913 log2FC.

With “CTCGAGGATATCAAGATCTGGCCTCGGCATCCCACGCGGAACCTCTAGCTAGCCGACTCACTATAGGGATAATCGCCCTGAGCAAAGACC”, the figures for the binding signal in test [1] and in test [2] were -0.991 ± 0.113 log2FC and 0.41 ± 0.087 log2FC, respectively.

As to “CTCGAGGATATCAAGATCTGGCCTCGGCGCGTGGACAGGAACCTCTAGCTAGCCGACTCACTATAGGGATAATCGCCCTGAGCAAAGACC”, the binding signal in test [1] was -1.05 ± 0.134 log2FC; in test [2] it was 0.15 ± 0.106 log2FC.

Turning to “CTCGAGGATATCAAGATCTGGCCTCGGCGTTTTAGCCGGAACCTCTAGCTAGCCGACTCACTATAGGGATAATCGCCCTGAGCAAAGACC”, the figures for the binding signal in test [1] and in test [2] were -0.579 ± 0.147 log2FC and 0.0458 ± 0.125 log2FC, respectively.

Consider “CTCGAGGATATCAAGATCTGGCCTCGGCAAATTAAAAGGAACCTCTAGCTAGCCGACTCACTATAGGGATAATCGCCCTGAGCAAAGACC”, for which the binding signal in test [1] worked out at 2.15 ± 0.08 log2FC; in test [2] it was 0.0496 ± 0.0856 log2FC.
